# High-throughput results: PubChem BioAssay, National Center for Advancing Translational Sciences (NCATS)
# This is a sample that favours compounds with a hit; in the whole collection about 0.87% have one here.
# WRN helicase inh = inhibitors of human WRN helicase; WRN helicase unwinding, fluorescent forked duplex, kinetic; Potency, µM (highest dose often 114 µM), usual class: inhibitors; actives 0.46% (n = 360,000); AID 651768; note: nearly all actives have a fitted effect of over 55% in size
#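 Screening of the MLSMR collection measured strand separation of a quenched forked DNA duplex (100 nM) by 20 nM WRN with 2 mM ATP, all final. Compounds were preincubated with enzyme 15 min at room temperature.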
# BLM inh = Bloom syndrome helicase (human) inhibition; actives 0.2% (n = 350,000); recombinant BLM DNA unwinding, fluorescence dequenching; P54132; Potency, µM (titrated, usually from 56.1 µM), most hits filed as inhibitors; note: nearly all actives have a fitted effect of over 35% in size
# FEN1 inh-1 = inhibitors of human flap endonuclease 1; P39748; Recombinant FEN1 flap cleavage, fluorescence, 15 min; actives 0.35% (n = 390,000); Potency, µM (series often up to 114 µM), most hits filed as inhibitors; note: nearly all actives have a fitted effect of over 65% in size
#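 Reaction started by adding substrate (50 nM final) to 10 nM enzyme after 15 min room-temperature compound preincubation. Reads at 0 and 15 min, with data normalized and fitted to a four-parameter Hill equation.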
# RECQ1 helicase = inhibitors of human RECQ1 DNA helicase | P46063 | RECQ1 DNA unwinding, red fluorescence kinetic read | Potency, µM (highest dose often 57.3 µM), actives largely listed as inhibitors | actives 0.54% (n = 240,000) | AID 2549; note: nearly all actives have a fitted effect of over 30% in size
#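 RECQ1T1 50 nM; forked duplex (20 bp + 30-nt ss tails) 200 nM, ATP 2 mM final; pH 8.0, 2 mM MgCl2, 2.5 ug/ml poly(dI-dC); 15 min compound preincubation; discontinuous kinetic read over 2 h at RT.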
# APEX1 inh = inhibitors of human APE1 endonuclease | P27695 | recombinant APE1, TAMRA/BHQ-2 abasic DNA cleavage fluorescence | Potency, µM (titrated, usually from 65.8 µM), most hits filed as inhibitors | actives 0.35% (n = 350,000) | AID 2517; note: nearly all actives have a fitted effect of over 55% in size
#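 0.75 nM APE1 + cpd, 15 min RT; start w/ 50 nM TAMRA/BHQ-2 THF-abasic dsDNA; kinetic fluor 525/598 nm ×3 reads @60 s; Δ(read3−read1); normalized to DMSO and NSC13755 control wells.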
# FEN1 inh-2 = confirmation of human FEN1 inhibitors. shares compounds with FEN1 inh-1. FEN1 flap cleavage, TAMRA/BHQ2 fluorogenic DNA substrate. Potency, µM, hits mostly inhibitors. actives 79% (n = 880); note: nearly all actives have a fitted effect of over 60% in size
# Hits are given with their value; - = inactive; ? = inconclusive; . = not tested or not shown; [ ] = remark or other dose. Calls come from the whole dose curve; as a rule, active = well fitted curve in the direction sought with a large enough effect; inconclusive = small, poorly fitted or top-dose-only effect, or another doubt; inactive = no such curve, though single readings can be large; an effect the other way counts as inactive or inconclusive.
SMILES,WRN helicase inh,BLM inh,FEN1 inh-1,RECQ1 helicase,APEX1 inh,FEN1 inh-2
CCN(CC)c1ccc(NC(=O)CCCOc2cccc(C)c2)cc1,-,-,-,-,-,.
COc1ccc(C(=O)/C(=C\c2ccco2)N2C=CC=CC2=C(C#N)C#N)cc1,?,-,-,-,-,.
COc1ccc(-c2cn3c(n2)sc2cc(C(=O)NCCCN4CCCCCC4)ccc23)cc1,.,-,-,.,.,38
CCOC(=O)C1=C(C)N=c2s/c(=C/c3ccc(OCC(=O)O)cc3)c(=O)n2C1c1ccc(F)cc1 (centres undefined),-[11.6 µM],-,?,.,-,84.9
CCOC(=O)c1cc2c(=O)n3ccccc3nc2n(Cc2ccco2)c1=NC(=O)c1c(F)cccc1Cl,.,-,-,.,.,?
O=C1CC(c2ccccc2)Sc2ccccc2N1Cc1ccccc1F (centres undefined),.,-,-,.,.,.
O=C(O)C(c1ccccc1)N1C(=O)/C(=C\c2ccc(O)c(O)c2)SC1=S (centres undefined),32µM,-,?,.,-,30
C=CCn1c(SCC(=O)Nc2ccc3c(c2)CCC3)nnc1-c1cccs1,-,-,-,-,-,.
CCCCCCCCCCCCOC(=O)N1CCN(/[N+]([O-])=N/Oc2ccc([N+](=O)[O-])cc2[N+](C)=O)CC1,.,.,-,.,.,.
CCOC(=O)c1c(NC(C)=O)c2c3c(sc2n1Cc1cccc(Cl)c1)CCCC3,.,-,-,.,.,.
Cc1cccc2c1-c1sc(C(=O)NCCCN3CCN(c4cccc(Cl)c4)CC3)cc1CO2,.,-,-,.,.,.
Cc1ccc(C)c(S(=O)(=O)Nc2ccc(O)c3ccccc23)c1,-,-,?,.,-,.
CCOc1ccc(N(CC)S(=O)(=O)N2CCCC(C(=O)NCCc3ccccc3OC)C2)cc1 (centres undefined),.,-,-,.,.,.
COc1ccc(-c2oc3ncnc(NCCCN(C)C)c3c2-c2ccc(OC)cc2)cc1,-[11.6 µM],-,?,.,-,?
COc1ccc(NC(=O)CN2C(=O)N/C(=C\c3cccn3-c3ccc(C(=O)NC#N)cc3)C2=O)cc1,.,.,.,.,.,43
COc1ccccc1NC(=O)CCNS(=O)(=O)c1ccc2c(c1)CCCC(=O)N2,.,-,-,.,.,.
CCN(C(=O)C1CCCN(S(=O)(=O)c2c(C)noc2/C=C/N(C)C)C1)c1cccc(C)c1 (centres undefined),.,-,-,.,.,.
COc1ccc2nc(C)cc(N/N=C/c3cccc(OC)c3O)c2c1,?,-,14µM,.,-,9.5
CNc1ccc2c3c(cccc13)C(=O)N(C)C2=O,?,-,?,.,-,?
CCOC(=O)c1cc(-c2ccccc2)n(CCC(=O)Nc2ccc(C(F)(F)F)cc2)c1C,.,-,-,.,.,.
CCN(CC)S(=O)(=O)c1ccc(NC(=O)[C@H](CSCc2ccccc2)N2Cc3ccccc3C2=O)cc1,.,-,-,.,.,.
C(=C\c1c[nH]c2ccccc12)/c1nccc2ccccc12,.,.,-,.,.,.
O=c1cc(-c2ccc(O)cc2)oc2ccc3ccccc3c12,-,.,?,.,-,?
CCOc1cc(/C=C2\SC(=S)N(C(C(=O)O)c3ccccc3)C2=O)ccc1O (centres undefined),56µM,?,?,-,-,85
CCOc1ccc(OC(=O)c2cn(-c3ccc(C)cc3)c(=O)c3ccccc23)cc1,.,-,-,.,.,.
SMILES,WRN helicase inh,BLM inh,FEN1 inh-1,RECQ1 helicase,APEX1 inh,FEN1 inh-2
Cc1nc(-c2ccc(Cl)cc2)sc1CCNC(=O)C(=O)Nc1ccc2c(c1)OCO2,.,-,-,.,.,.
Cc1cccc2nc(-c3cccc(NC(=O)c4ccc(Cl)cc4)c3)cn12,-[11.6 µM],?,?,?,?,60.1
O=c1[nH]c(=O)n(C2CC(O)C(CO)O2)cc1F (centres undefined),.,-,.,-,-,.
O=C1c2cccc3cc([N+](=O)[O-])cc(c23)C(=O)N1/N=C/c1ccc(O)cc1O,?,-,?,-,?,42.6
O=S1(=O)c2ccccc2N(Cc2cccc(F)c2)c2ccccc21,.,-,-,.,.,.
CN(C)CCc1cc2c(c3c1ccc1ccccc13)OCO2,-,-,?,-,?,21.3
